Screens deposited in PubChem by several laboratories.
Compounds with a hit are over-represented: about 1.8% of the library has one in this group of screens.
697 NFkB inh = inhibitors of the PMA/ionomycin-induced NF-kB reporter in 697 B cells | 697 B-cell NF-kB luciferase reporter, 16 h | inhibition, % at 4 µM | 0.33% of 330,000 active | AID 435022; in the data active = inhibition above about 35%
Beta apoptosis = blocks beta cell apoptosis; INS-1E cytokine-induced death, ATP luminescence, 48 h; percent of positive-control rescue, neutral wells zero; protection from apoptosis, % (concentration not given with the values); 0.8% of 300,000 active; AID 435005;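 active = Every replicate reaches about 75%, or at least half do and their mean reaches it too, limit read from the data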;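 note: 0% = cytokine-treated negative control wells and 100% = positive control rescue; higher means more ATP so stronger rescue from cytokine killing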
Jurkat NFkB inh = lowers PMA/ionomycin-induced NF-kB signal in Jurkat cells; PMA/ionomycin-induced NF-kB luciferase reporter, luminescence; inhibition, % at 4 µM; AID 435003; 0.53% of 330,000 active; in the data active = inhibition above about 50%
Gli-Sufu antag = Gli-Sufu pathway antagonism | Sufu-KO-LIGHT fibroblasts, Gli luciferase reporter luminescence | inhibition, % at 5 µM | 0.74% of 340,000 active;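 active = inhibition above about 55%, limit read from the data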;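 note: 0% = DMSO-treated cells and 100% = wells with medium but no cells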
697 NFkB conf = inhibitors of the PMA/ionomycin-induced NF-kB reporter in 697 B cells, retest; 35% of 2,000 active; inhibition, % at 4 µM; 697 B-cell NF-kB luciferase, 16 h; shares compounds with 697 NFkB inh; in the data active = inhibition mostly above about 28%, no sharp cut-off; inactive = mostly below about 22%
* = called active by the depositor.

Screening COc1ccc(-c2ccoc2)cc1[C@H]1[C@H]2C=CC[C@@H](C)[C@@H]2C(=O)N1Cc1ccccc1 returned 697 NFkB inh 46.5*, Beta apoptosis -0.5, Jurkat NFkB inh 6.5, Gli-Sufu antag 6.4 and 697 NFkB conf 39.5*.
For CCC(=O)Nc1cccc(-c2ccc(N3CCC(C)CC3)nn2)c1 the results were 697 NFkB inh -258.0, Beta apoptosis 8.4, Jurkat NFkB inh -71.4, Gli-Sufu antag -25.4 and 697 NFkB conf -322.5.
For Cc1ccc2nc(Cl)c(/C=N/Nc3ccc(C(=O)O)cc3)cc2c1 the results were 697 NFkB inh -489.9, Beta apoptosis 3.7, Jurkat NFkB inh -143.6, Gli-Sufu antag -148.2 and 697 NFkB conf -383.4.
CC(C)C(=O)Nc1ccc2c(c1)nc1n2CCSC1 was read as 697 NFkB inh -9.9, Jurkat NFkB inh -8.9 and Gli-Sufu antag -7.5.
`CNC(=O)c1cc(Nc2nnc(-c3ccc(O)cc3)c3ccccc23)ccc1OC` gave 697 NFkB inh 35.4*, Beta apoptosis 4.5, Jurkat NFkB inh 8.3, Gli-Sufu antag -8.4 and 697 NFkB conf 28.9*.
Screening COc1cc2sc(NC(=O)c3ccco3)nc2cc1Cl returned 697 NFkB inh -115.5, Beta apoptosis 0.1, Jurkat NFkB inh -64.9 and Gli-Sufu antag -69.4.
For COC(=O)Nc1nc2ccc(C(=O)c3cccs3)cc2[nH]1 the results were 697 NFkB inh inactive, Jurkat NFkB inh 45.2, Gli-Sufu antag 19.7 and 697 NFkB conf -107.2.
For COCCN(C(=O)COC(=O)COc1ccc2ccccc2c1)c1c(N)n(Cc2ccccc2)c(=O)[nH]c1=O the results were Gli-Sufu antag -3.5.
O=C(Cc1ccc(Cl)cc1)Nc1ccccc1Sc1ccccc1 was read as 697 NFkB inh -5.6, Beta apoptosis -12.1, Jurkat NFkB inh 1.1 and Gli-Sufu antag -6.0.
Screening COc1cccc(C(=O)Nc2ccc3c(c2)CCCN3C(=O)c2cccs2)c1OC returned 697 NFkB inh -45.1, Beta apoptosis 22.6, Jurkat NFkB inh -9.3 and Gli-Sufu antag -9.1.
CCN(CC)c1ccc(/C=N/N=C(c2ccccc2)c2ccccc2)c(O)c1 was read as 697 NFkB inh 35.4*, Beta apoptosis 12.6, Jurkat NFkB inh 9.0, Gli-Sufu antag 2.1 and 697 NFkB conf 26.6*.
O=C(NC(=S)Nc1ccccn1)c1ccc([N+](=O)[O-])cc1 was read as 697 NFkB inh -94.1, Beta apoptosis -3.7, Jurkat NFkB inh -42.3 and Gli-Sufu antag -58.3.
Screening CCn1c(=O)c2cc(C(=O)NCc3cccs3)sc2c2ccccc21 returned 697 NFkB inh 38.9*, Beta apoptosis -3.9, Jurkat NFkB inh -8.3, Gli-Sufu antag 9.0 and 697 NFkB conf 36.2*.
Screening CNC(=O)CCc1nc(-c2ccc(C(C)(C)C)cc2)no1 returned 697 NFkB inh 84.3*, Beta apoptosis -3.2, Jurkat NFkB inh -90.9, Gli-Sufu antag 24.1 and 697 NFkB conf 72.2*.
`Cc1ccc(-n2c(CCC(=O)O)ccc2-c2cccs2)cc1` gave 697 NFkB inh -95.5, Beta apoptosis 3.9, Jurkat NFkB inh -122.9 and Gli-Sufu antag 24.8.
Screening Cc1nc(N)sc1-c1csc(Nc2ccccn2)n1 returned Gli-Sufu antag 5.6.
Screening O=C(Cn1cnc([N+](=O)[O-])n1)N/N=C/c1cccc(Cl)c1 returned 697 NFkB inh -3.3, Beta apoptosis -3.9, Jurkat NFkB inh -1.5 and Gli-Sufu antag -4.2.
Screening O=C(NNC(=O)C12CC3CC(CC(C3)C1)C2)c1cccc(O)c1 returned 697 NFkB inh 43.9*, Beta apoptosis 3.1, Jurkat NFkB inh 7.3, Gli-Sufu antag 10.1 and 697 NFkB conf 45.4*.
For CC(C)(C)c1ccc(-c2noc(CCC(=O)N3CCOCC3)n2)cc1 the results were 697 NFkB inh 51.7*, Beta apoptosis 6.9, Jurkat NFkB inh -62.6, Gli-Sufu antag 21.5 and 697 NFkB conf 36.7*.
`c1ccc(-c2noc(-c3cccc4ccccc34)n2)cc1` gave 697 NFkB inh -179.4, Beta apoptosis -3.1, Jurkat NFkB inh -131.0 and Gli-Sufu antag -6.0.
For CN(C)c1nnnn1-c1ccc(Oc2ccccc2)cc1 the results were 697 NFkB inh -15.3, Beta apoptosis -0.5, Jurkat NFkB inh -10.0 and Gli-Sufu antag 16.2.
CC(=O)c1c(C)[nH]c(C(=O)N2CCc3ccccc3C2)c1C was read as 697 NFkB inh 41.8*, Beta apoptosis -9.7, Jurkat NFkB inh 6.7, Gli-Sufu antag 0.6 and 697 NFkB conf 20.0.
O=C(c1ccc(Br)s1)N1CCN(c2ccccn2)CC1 was read as 697 NFkB inh 3.1, Beta apoptosis 8.2, Jurkat NFkB inh -11.8 and Gli-Sufu antag -8.7.
`CS(=O)(=O)c1nc(-c2ccc(Br)cc2)cc(-c2ccccc2)c1C#N` gave 697 NFkB inh 21.7, Beta apoptosis 18.9, Jurkat NFkB inh 29.0 and Gli-Sufu antag 9.2.
CN(C)C(=O)CCc1nc(-c2ccc(C(C)(C)C)cc2)no1 was read as 697 NFkB inh 81.4*, Beta apoptosis -2.4, Jurkat NFkB inh -67.1, Gli-Sufu antag -29.8 and 697 NFkB conf 77.2*.
For O=C(c1ccccc1)c1c[nH]c(C(=O)NNc2cccc(Cl)n2)c1 the results were 697 NFkB inh 8.2, Beta apoptosis -0.4, Jurkat NFkB inh -16.7 and Gli-Sufu antag -16.8.
For CC(=O)Nc1ccc(NS(=O)(=O)c2ccc(-c3cnc(C4CC4)o3)cc2)cc1 the results were 697 NFkB inh -3.8, Jurkat NFkB inh 9.7 and Gli-Sufu antag -9.5.
For COc1ccc(OC)c(NC(=O)C2CCN(c3cc(-c4ccccc4)nc4ncnn34)CC2)c1 the results were 697 NFkB inh 23.7, Jurkat NFkB inh 24.8 and Gli-Sufu antag 20.5.
Cc1ccc(C)c(NCC(O)c2ccccc2)c1 (stereo not drawn) was read as 697 NFkB inh 13.0, Beta apoptosis 2.6, Jurkat NFkB inh 1.2 and Gli-Sufu antag -8.4.
Screening O=C(O)CCCn1c(=O)[nH]c2ccccc2c1=O returned 697 NFkB inh 11.4, Beta apoptosis -2.5, Jurkat NFkB inh 13.8 and Gli-Sufu antag 1.9.
Screening Oc1[nH]c2ccccc2c1N=Nc1nc(Nc2ccccc2)nc(N2CCOCC2)n1 returned 697 NFkB inh 53.2*, Beta apoptosis 12.2, Jurkat NFkB inh -2.2, Gli-Sufu antag 13.3 and 697 NFkB conf 52.0*.
Cc1cc2sc(NC(=O)c3ccco3)nc2cc1Cl was read as 697 NFkB inh -359.7, Beta apoptosis 4.6, Jurkat NFkB inh -126.7, Gli-Sufu antag -90.9 and 697 NFkB conf -284.1.
`COc1ccc(NC(=O)C2CCN(c3cc(-c4ccccc4)nc4ncnn34)CC2)cc1OC` gave 697 NFkB inh 40.1*, Jurkat NFkB inh 24.3, Gli-Sufu antag 9.1 and 697 NFkB conf 8.2.
